Calls of active or inactive are those of the source. Rule for the calls: active = hit-call score of the fitted dose curve at least 0.9, where 1 is the maximum; inactive = score below 0.9.
target: Transcriptional activator Myb (Homo sapiens) (UniProt P10242); test: ATG_Myb_CIS: Attagene CIS-FACTORIAL HepG2 Assay for human Myeloblastosis (Myb) Proto-Oncogene Transcription Factor (AID 2282986); conditions: HepG2 Attagene CIS-FACTORIAL Myb reporter transcription; actives raise or lower the signal
Protocol: ATG_CIS is a cell-based, multiplexed-readout assay that uses HepG2, a human liver cell line, with measurements taken at 24 hours after chemical dosing in a 24-well plate.ATG_Myb_CIS is one of 52 assay component(s) measured or calculated from the ATG_CIS assay. It is designed to make measurements of mRNA induction, a form of inducible reporter, as detected with fluorescence intensity signals by Reverse transcription polymerase chain reaction (RT-PCR) and Capillary electrophoresis technology.Data from the assay component ATG_Myb_CIS was analyzed into 1 assay endpoint. This assay endpoint, ATG_Myb_CIS, was analyzed with bidirectional fitting relative to DMSO as the negative control and baseline of activity. Using a type of inducible reporter, measures of mRNA for gain or loss-of-signal activity can be used to understand the reporter gene at the transcription factor-level as they relate to the gene MYB. Furthermore, this assay endpoint can be referred to as a primary readout, because this assay has produced multiple assay endpoints where this one serves a reporter gene function. To generalize the intended target to other relatable targets, this assay endpoint is annotated to the dna binding intended target family, where the subfamily is MYB proteins.
Human liver HepG2 cells are transiently transfected with multiple reporter transcription units (MRTUs) in 6-well plates using FuGene 6 reagent (Roche; 3 ml FuGene/1 mg DNA). The MRTU constructs are regulated by a cis-regulating element (promoter). […] A major difference between the CIS and TRANS system is that in CIS activities of endogenous TFs are measured, whereas the TRANS assay evaluates changes in activities of exogenous, chimeric NR-Gal4 proteins. […] At the end of 24 hour incubation, total RNA was isolated using TriZol reagent (Invitrogen). The isolated RNA is then reverse-transcribed using oligo(dT) primer and Mo-MLV reverse transcriptase (Invitrogen) with DNAse I (Ambion) treatment for 30 min. The one-tenth of the produced cDNA was amplified by PCR using Taq DNA polymerase (Invitrogen) and two reporter sequence-specific primers. The PCR products were fluorescently labeled by primer extension with 6-arboxyfluorescein (6-FAM) 5'-labeled reporter sequence-specific primer (2 min at 95 C, 20 s at 68 C and 10 min at 72 C) and these products were digested with 5U of HpaI (New England Biolabs) for 2h at 37 C. The fragments were purified using Qiaquick PCR columns (Qiagen), analyzed on an ABI 3130xL genetic analyzer (Applied Biosystems) with peak positions identified by using a set of X-rhodamine (ROX)-labeled MapMarker1000 molecular weight standards (BioVentures). The raw capillary electrophoresis data was processed using Attagraph software (Attagene).

Transcriptional activator Myb (Homo sapiens), sequence (P10242 whole entry, looked up): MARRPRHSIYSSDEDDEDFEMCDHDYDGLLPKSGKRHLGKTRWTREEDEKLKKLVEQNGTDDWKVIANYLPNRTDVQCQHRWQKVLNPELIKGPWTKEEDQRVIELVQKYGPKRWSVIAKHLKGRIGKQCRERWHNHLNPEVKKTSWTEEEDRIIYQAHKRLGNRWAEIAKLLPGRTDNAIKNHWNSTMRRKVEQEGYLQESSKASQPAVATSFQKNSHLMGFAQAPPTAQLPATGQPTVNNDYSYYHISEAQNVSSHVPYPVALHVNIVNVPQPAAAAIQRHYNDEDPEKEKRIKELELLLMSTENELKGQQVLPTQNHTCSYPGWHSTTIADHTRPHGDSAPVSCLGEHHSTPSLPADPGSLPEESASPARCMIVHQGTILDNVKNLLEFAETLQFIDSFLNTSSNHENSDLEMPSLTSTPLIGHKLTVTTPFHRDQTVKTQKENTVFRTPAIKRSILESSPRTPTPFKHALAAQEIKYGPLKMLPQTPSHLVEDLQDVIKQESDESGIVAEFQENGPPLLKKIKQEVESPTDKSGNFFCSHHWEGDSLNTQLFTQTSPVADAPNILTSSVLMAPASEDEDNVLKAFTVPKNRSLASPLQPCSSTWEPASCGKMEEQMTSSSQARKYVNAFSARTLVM

outcome, inactive:
CCCCCCCC(C)=O, CC(CC=O)c1ccccc1 (stereo not given), O=C(c1ccccc1)c1ccc(O)c(O)c1O, CNC(=S)NN, O=C1C=CC(=O)O1, CC1=CC[C@H](C(C)C)C=C1, N[C@H]1C(O)O[C@H](CO)[C@H](O)[C@@H]1O (stereo not given in full), Nc1ccc(Cl)cc1Cl, O=C(Nc1ccccc1)c1ccccc1O, CCCCCCCC[N+](C)(CCCCCCCC)CCCCCCCC, CC/C=C\C/C=C\C/C=C\CCCCCCCC(=O)O, C=CC(C)(CCC=C(C)C)OC(=O)CC(C)C (stereo not given), CCOC(=O)c1ccccc1C(=C1C=C(Br)C(=O)C(Br)=C1)c1cc(Br)c(O)c(Br)c1, CC(=O)Oc1ccc(C(C)=O)cc1, OCCc1ccncc1, CC(C)COC(=O)C=Cc1ccccc1, Cc1ccc(OC(=O)CC(C)C)cc1, Cc1oncc1C(=O)Nc1ccc(C(F)(F)F)cc1, CCc1ccc2c(c1)C(=O)c1ccccc1C2=O, CCC(C)C=O (stereo not given), c1cc(N(CC2CO2)CC2CO2)ccc1OCC1CO1 (stereo not given), [Cl][Nd]([Cl])[Cl], CC=CC(F)(F)C(F)(F)C(F)(F)F, CC(C)CC(O)Cc1ccccc1 (stereo not given), CCOC(=O)c1ccc(N(C)C)cc1, CCCCC(CC)CCC(CC(C)C)OS(=O)(=O)O (stereo not given), CCCCCCCOC(=O)CCC, CC(C)c1ccc(C#N)cc1, O=C1CCC(=O)N1Cl, O=C(Oc1ccccc1)c1ccc2ccccc2c1O, O=S(=O)(Oc1ccc(Cl)cc1Cl)c1ccccc1, O=Nc1ccc(O)cc1, S=C(NC1CCCCC1)NC1CCCCC1, ON(Cc1ccccc1)Cc1ccccc1, Cc1ccc(N)c([N+](=O)[O-])c1, CCN(CCO)c1cccc(C)c1, COc1ccc2nc(N)sc2c1, CO[Si](OC)(OC)c1ccccc1, O=S1(=O)OC(c2ccc(O)cc2)(c2ccc(O)cc2)c2ccccc21, Cn1c([N+](=O)[O-])cnc1COC(N)=O

— PubChem BioAssay (EPA / NIEHS)
